Test results published in PubChem BioAssay AID1159580 (chemical genetic matrix, 2015).
Where “and” joins values, the source holds several entries; their conditions need not be identical. Identical values can stand only once. Out of some 5,500 compounds screened, about 2,000 (36%) were called active. Another 18% or so got no clear call; they are omitted. Rule as the data show it: active = normalized growth mostly below about 0.91 (no sharp cut-off); inconclusive = no clear call, values can overlap the other calls; inactive = mostly above about 0.92. This is one part of the list.

Experiment: chemical genetic growth profiling, strain panel (AID 1159580);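 also: tested at 20 µM; growth read once vehicle control cultures reached saturation at 30 °C; 1 = growth at the plate median or of vehicle wells; lower values mean less growth of the strain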
Conditions: S. cerevisiae deletion strains, growth OD

Measured: normalized growth

COc1ccc(-c2cc(C(F)F)nn2-c2ccc(S(N)(=O)=O)cc2)cc1F
inactive: locus YAL013W, strain DEP1, hits give low values 1 | locus YAL021C, strain ccr4, hits give low values 0.991 | locus YAL026C, strain drs2, hits give low values 1.02 | locus YAL030W, strain snc1, hits give low values 1.01 | locus YBL061C, strain skt5, hits give low values 1 | locus YBR009C, strain hhf1, hits give low values 1 | locus YBR021W, strain FUR4, hits give low values 1.02 | locus YBR023C, strain chs3, hits give low values 0.992 | locus YBR171W, strain sec66, hits give low values 1.01 | locus YBR229C, strain ROT2, hits give low values 1.01 | locus YBR231C, strain swc5, hits give low values 1.01 | locus YBR279W, strain paf1, hits give low values 1 | locus YCL011C, strain gbp2, hits give low values 1.01 | locus YCL016C, strain dcc1, hits give low values 0.992 | locus YCL029C, strain bik1, hits give low values 1.01 | locus YCL069W, strain vba3, hits give low values 1 | locus YCR088W, strain abp1, hits give low values 1 | locus YDL005C, strain med2, hits give low values 1 | locus YDL035C, strain GPR1, hits give low values 1.02 | locus YDL040C, strain nat1, hits give low values 1.01 | locus YDL074C, strain BRE1, hits give low values 0.997 | locus YDL101C, strain DUN1, hits give low values 1 | locus YDL134C, strain PPH21, hits give low values 0.994 | locus YDL185W, strain tfp1, hits give low values 1.01 | locus YDL192W, strain arf1, hits give low values 1.01 | locus YDR001C, strain nth1, hits give low values 1.02 | locus YDR069C, strain doa4, hits give low values 1.01 | locus YDR101C, strain arx1, hits give low values 1.01 | locus YDR137W, strain rgp1, hits give low values 1.04 | locus YDR150W, strain NUM1, hits give low values 0.999 | locus YDR159W, strain sac3, hits give low values 1.01 | locus YDR162C, strain NBP2, hits give low values 0.988 | locus YDR195W, strain ref2 0.988 | locus YDR297W, strain sur2, hits give low values 1.01 | locus YDR318W, strain mcm21, hits give low values 1.02 | locus YDR334W, strain swr1, hits give low values 1.02 | locus YDR335W, strain msn5, hits give low values 1 | locus YDR388W, hits give low values 1.02 | locus YDR392W, strain spt3, hits give low values 0.922 | locus YDR502C, strain sam2, hits give low values 0.996 | locus YEL003W, strain gim4, hits give low values 1 | locus YEL037C, strain rad23, hits give low values 1.01 | locus YEL061C, strain CIN8 (second series), hits give low values 1.01 | locus YEL061C, strain CIN8, hits give low values 1 | locus YER015W, strain faa2, hits give low values 0.987 | locus YER016W, strain bim1, hits give low values 1 | locus YER110C, hits give low values 1.03 | locus YER111C, strain swi4, hits give low values 0.999 | locus YER155C, strain BEM2 (second series), hits give low values 0.887 | locus YER155C, strain BEM2, hits give low values 0.998 | locus YER167W, strain BCK2, hits give low values 1.01 | locus YFR010W, strain ubp6, hits give low values 1.02 | locus YGL078C, strain dbp3, hits give low values 0.996 | locus YGL086W, strain mad1, hits give low values 1.03 | locus YGL167C, strain pmr1, hits give low values 0.999 | locus YGL173C, strain kem1, hits give low values 0.998 | locus YGL227W, strain vid30, hits give low values 1.01 | locus YGL240W, strain doc1, hits give low values 0.961 | locus YGL248W, strain PDE1, hits give low values 0.997 | locus YGL253W, strain hxk2, hits give low values 1.01 | locus YGR078C, strain PAC10, hits give low values 0.994 | locus YGR135W, strain pre9, hits give low values 0.982 | locus YGR229C, strain SMI1, hits give low values 0.989 | locus YGR252W, strain gcn5, hits give low values 1.08 | locus YHR013C, strain ard1, hits give low values 1.06 | locus YHR027C, strain rpn1, hits give low values 1.01 | locus YHR030C, strain SLT2, hits give low values 1.01 and 1.05 | locus YHR079C, strain IRE1 (second series), hits give low values 1.02 | locus YHR079C, strain IRE1, hits give low values 1.06 | locus YHR094C, strain hxt1, hits give low values 1.01 | locus YHR129C, strain ARP1, hits give low values 1 | locus YHR142W, strain chs7, hits give low values 0.999 | locus YHR200W, strain rpn10, hits give low values 1.02 | locus YIL066C, strain RNR3, hits give low values 1.01 | locus YIL073C, strain SPO22, hits give low values 1.07 | locus YIL125W, strain kgd1, hits give low values 1.01 | locus YIR030C, strain dcg1, hits give low values 1.01 | locus YJL092W, strain hpr5, hits give low values 1 | locus YJL095W, strain BCK1 (second series), hits give low values 0.997 | locus YJL095W, strain BCK1, hits give low values 0.996 and 1.02 | locus YJL115W, strain asf1, hits give low values 1.01 | locus YJL129C, strain trk1, hits give low values 0.967 | locus YJL134W, strain LCB3, hits give low values 1 | locus YJL154C, strain vps35, hits give low values 0.999 | locus YJL164C, strain tpk1, hits give low values 0.992 | locus YJL166W, strain qcr8, hits give low values 0.984 | locus YJL168C, strain set2, hits give low values 1.02 | locus YJL187C, strain SWE1 (second series), hits give low values 0.995 | locus YJL187C, strain SWE1, hits give low values 1 | locus YJR043C, strain POL32, hits give low values 1.03 | locus YJR066W, strain TOR1, hits give low values 1.01
